Data reported in PubChem BioAssay (NCI).
About 79,000 compounds went through this panel and 15% of them were active in at least one assay; those are over-represented in the sample as a whole. Activity calls are given as the source filed them. No stated cut-off is given here; in the data, active means growth inhibition above about 70%; inactive means the rest.

How the values were obtained:
[1] = NCI Yeast Anticancer Drug Screen. Data for the rad52 strain (AID 147);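 further: 0% = growth of vehicle-treated control cultures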; details: S. cerevisiae rad52 mutant growth inhibition, stronger effect = higher value
In short: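 Yeast strain carrying a DNA damage repair alteration was exposed to test compounds. Growth inhibition was measured relative to vehicle-treated controls.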

[2] = NCI Yeast Anticancer Drug Screen. Data for the wt1 strain (AID 149);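 further: 0% = growth of vehicle-treated wt1 cultures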; details: S. cerevisiae wt1 strain (SPY 50644) growth inhibition, stronger effect = higher value
In short: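 The wt1 strain was treated with compounds, and growth was compared with vehicle-treated cultures to give inhibition.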

[3] = NCI Yeast Anticancer Drug Screen. Data for the rad50EPP+ strain (AID 151);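 further: 0% = growth of vehicle-treated control cultures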; details: S. cerevisiae rad50 mutant strain, stronger effect = higher value
In short: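 Yeast strain carrying rad50 alteration (rad50EPP+) exposed to compounds; growth inhibition measured relative to vehicle-treated controls.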

[4] = NCI Yeast Anticancer Drug Screen. Data for the mgt1 strain (AID 153); details: S. cerevisiae mgt1 mutant growth inhibition, stronger effect = higher value
In short: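 Yeast mgt1 strain (DNA repair/cell-cycle alteration panel) exposed to compounds; growth inhibition measured relative to vehicle-treated controls.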

[5] = NCI Yeast Anticancer Drug Screen. Data for the CLN2oe strain (AID 163);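 further: 0% = growth of vehicle-only control cultures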; details: S. cerevisiae CLN2oe strain, stronger effect = higher value
In short: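 Yeast cells carrying a defined cell-cycle control alteration were exposed to test compounds. Growth inhibition was scored against vehicle-treated control cultures.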

[6] = NCI Yeast Anticancer Drug Screen. Data for the wt2 strain (AID 169);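 further: 0% = growth of vehicle-treated yeast cultures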; details: S. cerevisiae wt2 strain growth inhibition, stronger effect = higher value
In short: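 Yeast cells were exposed to test compounds, and growth inhibition was measured relative to vehicle-treated controls.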

[7] = NCI Yeast Anticancer Drug Screen. Data for the mlh1 strain (AID 171);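 further: 0% = growth of vehicle-treated control cultures of the same strain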; details: S. cerevisiae mlh1 strain growth inhibition, stronger effect = higher value
In short: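 Yeast carrying a defined genetic alteration in DNA damage repair or cell cycle control were exposed to test compounds. Growth inhibition was measured relative to vehicle-treated controls.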

[8] = NCI Yeast Anticancer Drug Screen. Data for the sgs1 strain (AID 173);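 further: 0% = growth of vehicle-only control cultures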; details: S. cerevisiae sgs1 mutant, stronger effect = higher value
In short: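 Yeast mutant strains carrying defined defects in DNA damage repair or cell cycle control were exposed to test compounds. Growth inhibition was scored against vehicle-treated controls.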

[9] = NCI Yeast Anticancer Drug Screen. Data for the rad18 strain (AID 177); details: S. cerevisiae rad18 mutant growth inhibition, stronger effect = higher value
In short: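 Yeast carrying a defined DNA damage repair alteration were exposed to compounds. Growth inhibition was expressed relative to vehicle-treated controls.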

[10] = NCI Yeast Anticancer Drug Screen. Data for the rad50 strain (AID 155);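 further: 0% = growth of vehicle-only cultures of the same strain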; details: S. cerevisiae rad50 strain growth inhibition, stronger effect = higher value
In short: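 Cells are treated with compound, grown, and their growth is then scored against vehicle-only cultures of the same repair-deficient yeast strain.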

[11] = NCI Yeast Anticancer Drug Screen. Data for the mec2-1 strain (AID 157); details: S. cerevisiae mec2-1 strain, stronger effect = higher value
In short: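 mec2-1 yeast strain, carrying an alteration in DNA damage repair or cell cycle control, was exposed to compounds; growth inhibition was measured relative to vehicle-treated controls.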

[12] = NCI Yeast Anticancer Drug Screen. Data for the rad14 strain (AID 159);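 further: 0% = growth of vehicle-treated control cultures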; details: S. cerevisiae rad14 strain growth inhibition, stronger effect = higher value
In short: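 Readout: yeast growth inhibition, referenced to vehicle-only cultures. Strain bears a defined alteration in DNA damage repair.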

[13] = NCI Yeast Anticancer Drug Screen. Data for the sgs1 mgt1 strain (AID 161);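 further: 0% = growth of cultures given vehicle only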; details: S. cerevisiae sgs1 mgt1 strain, stronger effect = higher value
In short: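 Growth of a repair-deficient yeast mutant was monitored after compound treatment and expressed as inhibition relative to vehicle-treated cultures.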

[14] = NCI Yeast Anticancer Drug Screen. Data for the cln2 rad14 strain (AID 165);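 further: 0% = growth equal to vehicle treated cultures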; details: S. cerevisiae cln2 rad14 strain, stronger effect = higher value
In short: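 Yeast carrying cln2 and rad14 alterations (cell cycle control and DNA damage repair) were exposed to compounds. Growth inhibition was measured against vehicle-treated controls.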

[15] = NCI Yeast Anticancer Drug Screen. Data for the bub3 strain (AID 167); details: S. cerevisiae bub3 mutant strain, stronger effect = higher value
In short: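 Part of a panel of yeast mutants defective in DNA damage repair or cell cycle regulation. Each strain is grown with compound, and inhibition is calculated relative to solvent-treated cultures.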

[16] = NCI Yeast Anticancer Drug Screen. Data for the mlh1 rad18 strain (AID 175); details: S. cerevisiae mlh1 rad18 strain growth inhibition, stronger effect = higher value
In short: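 Growth inhibition of the yeast strain was measured after compound exposure and expressed relative to vehicle-treated controls. The strain carries defined defects in DNA damage repair.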

[17] = at 5.0 µM (retest, dose inferred, filed as 0.5)
[18] = at 50.0 µM (retest, dose inferred, filed as 5.0)

Measured: growth inhibition

[Pt].c1ccc(P(CCP(c2ccccc2)c2ccccc2)CCP(c2ccccc2)c2ccccc2)cc1
inactive: [1]; at 1.2 µM -15% | [1]; at 3.7 µM 2% | [1]; at 11.0 µM 7% | [2]; at 1.2 µM -1% | [2]; at 3.7 µM 6% | [2]; at 11.0 µM 19% | [3]; at 1.2 µM -8% | [3]; at 3.7 µM -1% | [3]; at 11.0 µM 11% | [3]; at 33.0 µM 61% | [4]; at 1.2 µM -5% | [4]; at 3.7 µM -18% | [4]; at 11.0 µM 2% | [5]; at 1.2 µM -18% | [5]; at 3.7 µM -4% | [5]; at 11.0 µM 4% | [6]; at 1.2 µM -7% | [6]; at 3.7 µM -4% | [6]; at 11.0 µM 2% | [7]; at 1.2 µM 5% | [7]; at 3.7 µM -5% | [7]; at 11.0 µM -1% | [8]; at 1.2 µM 2% | [8]; at 3.7 µM 5% | [8]; at 11.0 µM 41% | [9]; at 1.2 µM -33% | [9]; at 3.7 µM 6% | [9]; at 11.0 µM 20%
active: [1]; at 33.0 µM 89% | [1]; at 100.0 µM 84% | [2]; at 33.0 µM 94% | [2]; at 100.0 µM 90% | [3]; at 100.0 µM 85% | [4]; at 33.0 µM 92% | [4]; at 100.0 µM 94% | [5]; at 33.0 µM 95% | [5]; at 100.0 µM 88% | [6]; at 33.0 µM 83% | [6]; at 100.0 µM 93% | [7]; at 33.0 µM 94% | [7]; at 100.0 µM 92% | [8]; at 33.0 µM 96% | [8]; at 100.0 µM 94% | [9]; at 33.0 µM 94% | [9]; at 100.0 µM 83%

Nc1nc(N)c2c(n1)CCC(S(=O)(=O)c1ccc3ccccc3c1)C2 (stereo unspecified)
active: [10]; [18] 72% | [11]; [17] 83% | [11]; at 33.0 µM 80% | [11]; [18] 91% | [11]; at 50.0 µM 84.9% | [11]; at 100.0 µM 80%
inactive: [1]; at 1.2 µM 26% | [1]; at 3.7 µM 44% | [1]; at 11.0 µM 54% | [1]; at 33.0 µM 62% | [1]; at 100.0 µM 65% | [2]; at 1.2 µM -2% | [2]; at 3.7 µM 14% | [2]; at 11.0 µM 12% | [2]; at 33.0 µM 19% | [2]; at 100.0 µM 15% | [3]; at 1.2 µM 23% | [3]; at 3.7 µM 35% | [3]; at 11.0 µM 39% | [3]; at 33.0 µM 40% | [3]; at 100.0 µM 40% | [10]; at 1.2 µM -3% | [10]; at 3.7 µM 13% | [10]; [17] 56% | [10]; at 11.0 µM 32% | [10]; at 33.0 µM 45% | [10]; at 50.0 µM 49.2% | [10]; at 100.0 µM 54% | [11]; at 1.2 µM 14% | [11]; at 3.7 µM 46% | [11]; at 11.0 µM 65% | [12]; at 1.2 µM -2% | [12]; at 3.7 µM -6% | [12]; at 11.0 µM -11% | [12]; at 33.0 µM -8% | [12]; at 100.0 µM -4% | [13]; [17] 49% | [13]; [18] 60% | [13]; at 50.0 µM 36% | [5]; at 1.2 µM -3% | [5]; at 3.7 µM 6% | [5]; at 11.0 µM 0% | [5]; at 33.0 µM 8% | [5]; at 100.0 µM 6% | [14]; [17] 5% | [14]; [18] 7% | [14]; at 50.0 µM 6.95% | [15]; at 1.2 µM -41% | [15]; at 3.7 µM -27% | [15]; [17] 32% | [15]; at 11.0 µM -27% | [15]; at 33.0 µM 3% | [15]; [18] 30% | [15]; at 50.0 µM -7.8% | [15]; at 100.0 µM 2% | [6]; at 1.2 µM -35% | [6]; at 3.7 µM -8% | [6]; at 11.0 µM 1% | [6]; at 33.0 µM 5% | [6]; at 100.0 µM 23% | [7]; at 1.2 µM -5% | [7]; at 3.7 µM 3% | [7]; at 11.0 µM 8% | [7]; at 33.0 µM 10% | [7]; at 100.0 µM 9% | [8]; at 1.2 µM 16% | [8]; at 3.7 µM 45% | [8]; at 11.0 µM 55% | [8]; at 33.0 µM 56% | [8]; at 100.0 µM 44% | [16]; [17] 48% | [16]; [18] 54% | [16]; at 50.0 µM 13.6% | [9]; at 1.2 µM 7% | [9]; at 3.7 µM 1% | [9]; at 11.0 µM 8% | [9]; at 33.0 µM 20% | [9]; at 100.0 µM 22%

COc1ccc(S(=O)(=O)N/N=C\c2cc([N+](=O)[O-])cc(I)c2O)c(OC)c1OC
active: [1]; at 100.0 µM 94% | [10]; [18] 72% | [10]; at 50.0 µM 92.9% | [10]; at 100.0 µM 95% | [11]; [18] 76% | [11]; at 50.0 µM 73% | [11]; at 100.0 µM 83% | [12]; at 100.0 µM 96% | [13]; [18] 74% | [13]; at 50.0 µM 88.3% | [5]; at 100.0 µM 93% | [15]; at 100.0 µM 86% | [6]; at 100.0 µM 93% | [7]; at 100.0 µM 88% | [8]; at 100.0 µM 97% | [16]; [18] 73% | [16]; at 50.0 µM 85.5% | [9]; at 100.0 µM 93%
inactive: [1]; at 1.2 µM 0% | [1]; at 3.7 µM 9% | [1]; at 11.0 µM 20% | [1]; at 33.0 µM 42% | [2]; at 1.2 µM -7% | [2]; at 3.7 µM -8% | [2]; at 11.0 µM -8% | [2]; at 33.0 µM 9% | [2]; at 100.0 µM 49% | [3]; at 1.2 µM -5% | [3]; at 3.7 µM -6% | [3]; at 11.0 µM -5% | [3]; at 33.0 µM 17% | [3]; at 100.0 µM 63% | [10]; at 1.2 µM -7% | [10]; at 3.7 µM -7% | [10]; [17] 10% | [10]; at 11.0 µM 23% | [10]; at 33.0 µM 64% | [11]; at 1.2 µM -2% | [11]; at 3.7 µM -6% | [11]; [17] 14% | [11]; at 11.0 µM -7% | [11]; at 33.0 µM 15% | [12]; at 1.2 µM -3% | [12]; at 3.7 µM 4% | [12]; at 11.0 µM 13% | [12]; at 33.0 µM 39% | [13]; [17] 13% | [5]; at 1.2 µM -6% | [5]; at 3.7 µM -10% | [5]; at 11.0 µM -8% | [5]; at 33.0 µM 18% | [14]; [17] -8% | [14]; [18] 46% | [14]; at 50.0 µM 11.1% | [15]; at 1.2 µM -13% | [15]; at 3.7 µM -15% | [15]; [17] 1% | [15]; at 11.0 µM -5% | [15]; at 33.0 µM 15% | [15]; [18] 68% | [15]; at 50.0 µM 25.8% | [6]; at 1.2 µM -7% | [6]; at 3.7 µM -7% | [6]; at 11.0 µM -6% | [6]; at 33.0 µM 15% | [7]; at 1.2 µM 0% | [7]; at 3.7 µM -8% | [7]; at 11.0 µM 0% | [7]; at 33.0 µM 29% | [8]; at 1.2 µM -5% | [8]; at 3.7 µM -8% | [8]; at 11.0 µM 9% | [8]; at 33.0 µM 45% | [16]; [17] 15% | [9]; at 1.2 µM -1% | [9]; at 3.7 µM 0% | [9]; at 11.0 µM 13% | [9]; at 33.0 µM 37%
